This is a sample that favours compounds with a hit; in the whole collection about 4.3% have one here.
MCF10A rerep = DNA re-replication induction in MCF 10a cells; MCF 10A DNA re-replication, Hoechst nuclear intensity, 48 h; Potency, µM (top dose mostly 46.1 µM), for the others: top-dose activity, positive = re-replication, actives largely listed as activators; 2.9% of 350,000 active; AID 624296; further: potency means the concentration at half of the fitted maximal effect; % of control where 0% means no effect; nearly all actives have a fitted effect of over 50% in size
SW480 rereplic = DNA re-replication induction in SW480 cells | 1.8% of 340,000 active | SW480 DNA re-replication, Hoechst DNA content imaging, 48 h | Potency, µM (series often up to 46.1 µM), for inactives: at the top dose re-replication activation, hits mostly activators; further: potency means the concentration at half of the fitted maximal effect; % of control where 0% means no effect; nearly all actives have a fitted effect of over 55% in size
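First, 250 cells per well were seeded. Next, compound or vehicle (23 nL) was pinned in, plates sat 48 hr at 37 C. Finally Hoechst was added for 40 min before fluorescence scanning.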
Giardia kill = kills Giardia lamblia | Giardia lamblia trophozoite viability | activity change, % at 7.66 µM, hits read low | 0.15% of 340,000 active | AID 540267; in the data active means activity change below about -80%; inconclusive means between about -30% and that limit;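 further: parasites exposed to compound for two days anaerobically before the ATP read; on the % scale 0 is the no-effect control and ±100 the full control effect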
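Trophozoites 100 cells/well + cpd; 48 hrs, 37 deg C, anaerobic. ATPLite 1-Step added, 15-30 min RT, luminescence read (ATP-based viability).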
uPA generation = cell surface uPA generation inhibition; cell surface uPA generation assay, qHTS; Potency, µM (top dose mostly 38.3 µM), inactives show at the top dose activity change, negative = inhibition, most hits filed as inhibitors; 0.31% of 330,000 active; AID 540303; active means well fitted inhibition curve with a large enough effect; inconclusive means small, poorly fitted or top-dose-only effect; inactive means no such curve, though single readings can be large or run the other way; tested in mouse RAW 264.7 cells; further: potency means the concentration at half of the fitted maximal effect; on the % scale 0 is the no-effect control and ±100 the full control effect; nearly all actives have a fitted effect of over 55% in size
* hit, by the source's call; ? = inconclusive; nt = no result given; [ ] = remark or other dose. Unless noted, the call rests on the fitted dose curve; in most records, active means well fitted activation curve with a large enough effect; inconclusive means small, poorly fitted or top-dose-only effect; inactive means no such curve, though single readings can be large or run the other way.

SMILES | MCF10A rerep | SW480 rereplic | Giardia kill | uPA generation
CN(CC(=O)Nc1ccccc1C(F)(F)F)C(=O)c1ccc(N2C(=O)CCC2=O)cc1 | -11% | -142% | -25 | -1%
CC(C)(C)C1CCc2c(sc(NC(=O)c3cccs3)c2C(N)=O)C1 (centres undefined) | 5.6µM* | ? | -24 | -6%
CCCC[C@@H]1CNC(=S)N1CCC12CC3CC(CC(C3)C1)C2 | 16µM* | 4% | 21 | 10%
Cc1cc(C)c(COc2ccc(/C=N/n3c(C)n[nH]c3=S)cc2)c(C)c1 | 13µM* | -80% | 15 | -1%
CC(=O)c1ccc(-c2ccc(C(=O)NCC3CCCO3)o2)cc1 (centres undefined) | 8% | 1% | -13 | -2%
C/C(=N\NC(=S)Nc1cccc(C)c1)c1cc2ccccc2o1 | 14µM* | 13% | -20 | -6%
Nc1ccc(-c2cnc(N)c(C(=O)c3cccnc3)n2)cn1 | 13% | -2% | -5 | ?
COc1ccc(/C=C\C(=O)O[C@@H]2C(O)C(O[C@@H]3OC(C)[C@H](O[C@@H]4OCC(O[C@H]5O[C@H](CO)[C@@H](O)C(O)C5O)C(O)C4O)C(O)C3O)[C@H](OC(=O)[C@]34CCC(C)(C)C[C@@H]3C3=CCC5[C@@]6(C)CC(O)C(O[C@@H]7OC(CO)C(O)[C@H](O)[C@H]7O)[C@@](C)(C(=O)O)C6CC[C@@]5(C)[C@]3(CO)CC4)O[C@H]2C)cc1 (some centres undefined) | 27% | 1% | -6 | -24%
CCCCn1c(N)c(N(CCOC)C(=O)CCN2C(=O)C3CC=CCC3C2=O)c(=O)[nH]c1=O (centres undefined) | 0% | 3% | -5 | 1%
CN(Cc1ccccc1)C(=O)c1cccc(NC(=O)Cc2cccc(NC(=O)C3CCN(C(=O)c4ccccc4)CC3)c2)c1 | 6% | 0% | -11 | 1%
COCCCNC(=O)CSc1c2c(nc3ccc(Cl)cc13)CCCC2 | 23µM* | 0% | 17 | 4%
CCOC(=O)N1CCc2cc(OC)c(OC)c3c2c1cc1cc(OC)c(OC)cc13 | 15µM* | 18µM* | 0 | -11%
COc1ccc(NC(=O)N(Cc2cc3ccc(OC)cc3[nH]c2=O)CC2CCCO2)cc1 (centres undefined) | ? | ? | 21 | -15%
CCn1c(CCl)nc2cc(S(=O)(=O)N3CCOCC3)ccc21 | ? | 15µM* | 10 | -9%
Cc1ccc(S(=O)(=O)N2CCOCC2)cc1C(=O)NCCc1ccc(Cl)cc1 | -39% | 2% | -5 | 0%
O=C(CN1CCN(CC(=O)Nc2ccc3c(c2)OC2(CCCCC2)O3)CC1)Nc1cccc(F)c1 | ? | 8% | 6 | -7%
CCOc1ccc(C(C)NC(=O)Cc2ccccc2F)cc1OCC (centres undefined) | -3% | 1% | 10 | -4%
CCOC(=O)N1CCN(C(=O)c2ccc3c(c2)NC(=O)/C(=C\c2ccc(OC)c(OC)c2)S3)CC1 | -7% | -17% | 18 | 3%
CCOc1nc(C#N)nc(N(c2ccccc2)c2ccccc2)n1 | nt | nt | -23 | nt
CN(C)S(=O)(=O)c1ccc(C(=O)Nc2nnc(SCC(=O)NCC3CCCO3)s2)cc1 (centres undefined) | 4% | -13% | -30 | 7.9µM*
CC1CC=CC2C1C(=O)N(Cc1ccccc1)C2c1ccc(F)c(Br)c1 (centres undefined) | nt | nt | -23 | nt
CC(C)OC(=O)c1c(-c2ccc(C(C)C)cc2)csc1NC(=O)C1CCCO1 (centres undefined) | 18µM* | 13% | -19 | 5%
Cc1cccc(C)c1OCc1cc(C(=O)N2CCCC2c2nonc2C)no1 (centres undefined) | 8.2µM* | ? | 16 | 0%
O=C(NCc1ccco1)/C(=C\c1ccco1)NC(=O)c1ccccc1Cl | -11% | 12µM* | 6 | -3%
Cc1cccn2c(=O)c3cc(C(=O)NC4CCCC4)c(=N)n(C4CCCC4)c3nc12 | 3.5µM* | 7.1µM* | 5 | 3%
SMILES | MCF10A rerep | SW480 rereplic | Giardia kill | uPA generation
CC(C)C(=O)Nc1ccc(-c2nc3cccnc3o2)cc1 | ? | -14% | -22 | -7%
Cc1cccc(NC(=O)[C@@H](CC(C)C)NC(=O)[C@@H]2Cc3ccccc3CN2)c1 | -3% | 6% | ? | 2%
Oc1ccc(Br)cc1/C=N/Nc1nc(N2CCCCC2)nc(N2CCOCC2)n1 | 12% | 21µM* | -7 | 9%
CC1CCN(S(=O)(=O)c2cc(C(=O)NC3(C)CCS(=O)(=O)C3)ccc2Br)CC1 (centres undefined) | -1% | -24% | -2 | 8%
Clc1ccc(C2=Nn3c(nnc3-c3n[nH]c4c3CCC4)SC2)cc1 | ? | 6.5µM* | 5 | -14%
O=C(NC(=S)Nc1ccccc1C(F)(F)F)c1ccccc1F | 10µM* | -3% | -7 | -3%
COc1ccc(-c2cc(=O)c3ccccc3o2)cc1 | 1% | -6% | ? | ?
O=C(Cc1ccccc1)NNC(=S)Nc1ccc(Cl)cc1 | 1% | 0.52µM* | -12 | 0%
O=C(NCc1ccc(OC(F)(F)F)cc1)C1CC(c2cccc(F)c2)=NO1 (centres undefined) | ? | 1% | -19 | -1%
O=[N+]([O-])c1nn(-c2ccccc2)n(O)c1=NC1CCN(Cc2ccccc2)CC1 | ? | 10µM* | -85* | -12%
O=C(C1CCCN(S(=O)(=O)c2ccc(F)cc2)C1)N1CCCC1 (centres undefined) | -8% | 2% | -2 | 0%
O=C(NN=C1CCCC1)c1cc(Cl)cc(Cl)c1O | 4% | -6% | -5 | 14%
OCCN(Cc1cccnc1)Cc1ccccn1 | 14% | 17% | -27 | -11%
COc1ccc(CCn2c(-n3nc(C)cc3C)nc3c2c(=O)[nH]c(=O)n3C)cc1 | 1.6µM* | ? | 8 | -3%
CCOc1cc(CNCc2ccccc2)ccc1OCc1ccc(Cl)cc1 | ? | 15µM* | 23 | -2%
Cc1cc2cc(CN(CC3CCCO3)C(=S)Nc3ccccc3)c(=O)[nH]c2cc1C (centres undefined) | 10µM* | ? | 9 | -9%
Cc1onc(-c2c(F)cccc2Cl)c1C(=O)Nc1cc(S(=O)(=O)N2CCCCC2)ccc1O | ? | 9% | ? | 6%
Nc1c(C(=O)Nc2ccccc2)c2nc3ccccc3nc2n1CCCN1CCOCC1 | 10µM* | 18µM* | 4 | 3%
C#CCOc1ccc(CNC[C@H]2O[C@@H](n3cnc4c(N)ncnc43)[C@H](O)[C@@H]2O)cc1 | -2% | 1% | 13 | 11%
CC(=O)Nc1ccc(NC(=O)CC(C)n2ccnc2)cc1 (centres undefined) | 0% | 0% | -7 | 1%
Cc1cc(=O)oc2cc(OCC3CC(c4ccc(Br)cc4)=NO3)ccc12 (centres undefined) | 9.2µM* | ? | 14 | nt
CCCn1c(SCC(=O)Nc2ccc3c(c2)OCCO3)n[nH]c1=O | -3% | 0% | 6 | -1%
Cc1ccc(CNC(=O)c2cc3c(=O)n4ccccc4nc3n(CC3CCCO3)c2=N)cc1 (centres undefined) | 2.1µM* | ? | 2 | -5%
C=CCOc1ccc(/C=N/N2C(=O)C(CC(=O)Nc3ccc(F)cc3F)SC2=NC)cc1 (centres undefined) | ? | ? | 18 | 4%
Cc1ccc(OCCNC(=O)c2cccc(S(=O)(=O)NCc3ccccc3)c2)cc1 | 6.5µM* | 6.5µM* | -13 | -13%
O=C(N/N=C1/C(=O)c2cccc3cccc1c23)c1ccc(Cl)cc1 | ? | ? | -5 | -8%
O=C(COc1ccc(S(=O)(=O)N2CCOCC2)cc1Cl)NCCCn1ccnc1 | ? | 7.3µM* | 21 | 3%
